# Assay results reported in PubChem BioAssay (Tox21).
# “And” between values parts separate entries of the source, which are not always exact repeats. Equal entries are not always repeated. Some structures have more than one record in an assay (separate samples or runs), and their calls can disagree. The source made the active and inactive calls. A call without a number means that no potency is given here. Unless noted, calls come from the whole dose curve; as a rule, active = well fitted curve in the direction sought with a large enough effect in the repeat runs; inconclusive = weak or mixed curves; inactive = no such curve, though single readings can be large; an effect the other way counts as inactive or inconclusive.
# Key:
# [1] = qHTS assay to identify small molecule antagonists of the thyroid receptor (TR) signaling pathway - cell viability counter screen (AID 743064); note: nearly all actives have a fitted effect of over 50% in size; note: potency is the fitted concentration of half-maximal effect
# Outline: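 GH3.TRE-Luc rat pituitary cells carrying a TRE-luciferase reporter were treated with compound plus 1 nM T3 (final) for 23.5 h at 37 °C. Viability was then read in the same wells by CellTiter-Fluor fluorescence after a further 30 min.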
# [2] = qHTS assay to identify small molecule antagonists of the thyroid receptor (TR) signaling pathway (AID 743065); note: nearly all actives have a fitted effect of over 55% in size; note: potency is the fitted concentration of half-maximal effect
# Outline: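 GH3.TRE-Luc rat pituitary cells carrying two TR response elements driving luciferase were plated for 4 h, given compound plus 1 nM T3 (final), and incubated 23.5 h at 37 C. ONE-Glo luminescence measured reporter inhibition; CellTiter-Fluor fluorescence tracked cytotoxicity.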
# [3] = test system: thyroid hormone receptor (rat, GH3 cells); assay: qHTS assay to identify small molecule agonists of the thyroid receptor (TR) signaling pathway (AID 743066; calls by dose curve)
# [4] = target: Estrogen receptor (Homo sapiens) (UniProt P03372); assay: qHTS assay to identify small molecule antagonists of the estrogen receptor alpha (ER-alpha) signaling pathway (AID 743069; active = well fitted curve in the direction sought with a large enough effect in the signal ratio in the repeat runs, not every such curve was filed as active; inconclusive = weak or mixed curves, or effect the other way; inactive = no such curve, though single readings can be large or run the other way; the % refers to the signal ratio; note: potency is the fitted concentration of half-maximal effect)
# Outline: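 A 17beta-estradiol challenge was applied right after compound transfer to ER-alpha-UAS-bla HEK293 cells previously kept in charcoal-stripped serum. Plates stood 18 hr at 37C and 5% CO2; fluorescence was read following 2 hr FRET substrate loading at room temperature.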
# [5] = qHTS assay to identify small molecule antagonists of the estrogen receptor alpha (ER-alpha) signaling pathway - cell viability counter screen (AID 743074; calls by dose curve;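 note: HEK293 cells carrying ER-alpha-UAS-bla reporter stimulated with 17beta-estradiol; nearly all actives have a fitted effect of over 45% in size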; note: potency is the fitted concentration of half-maximal effect)
# [6] = target: Estrogen receptor (Homo sapiens) (UniProt P03372); assay: qHTS assay to identify small molecule agonists of the estrogen receptor alpha (ER-alpha) signaling pathway (AID 743075; calls by dose curve;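 note: HEK293 GripTite cells with ER-alpha and UAS-driven beta-lactamase reporter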; note: potency is the fitted concentration of half-maximal effect)
# [7] = target: Estrogen receptor (Homo sapiens) (UniProt P03372); assay: qHTS assay to identify small molecule agonists of the estrogen receptor alpha (ER-alpha) signaling pathway using the BG1 cell line (AID 743079); note: nearly all actives have a fitted effect of over 20% in size; note: potency is the fitted concentration of half-maximal effect
# [8] = qHTS assay to identify small molecule antagonists of the estrogen receptor alpha (ER-alpha) signaling pathway using the BG1 cell line (AID 743080; calls by dose curve;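 note: BG1 cells stimulated with 17beta-estradiol alongside compound; series mostly up to about 70 µM; nearly all actives have a fitted effect of over 25% in size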)
# Outline: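 Readout is ONE-Glo luminescence, taken 30 min at room temperature after reagent addition, preceded by a CellTiter-Fluor viability read; BG1-Luc-4E2 cells had received compound and 17beta-estradiol for 21.5 h at 37 C.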
# [9] = qHTS assay to identify small molecule antagonists of the estrogen receptor alpha (ER-alpha) signaling pathway using the BG1 cell line - cell viability counter screen (AID 743081);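 note: compound given together with 17beta-estradiol as the ER stimulus; series mostly up to about 70 µM; nearly all actives have a fitted effect of over 45% in size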
# Aromatase (Homo sapiens) = Aromatase (Homo sapiens) (UniProt P11511); assay: qHTS assay to identify aromatase inhibitors (AID 743083); note: nearly all actives have a fitted effect of over 55% in size; note: potency is the fitted concentration of half-maximal effect
# [10] = qHTS assay to identify aromatase inhibitors - cell viability counter screen (AID 743084);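 note: cells stimulated with testosterone during compound exposure; nearly all actives have a fitted effect of over 55% in size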
# [11] = qHTS assay to identify small molecule that activate the aryl hydrocarbon receptor (AhR) signaling pathway - cell viability counter screen (AID 743086);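 note: HepG2 liver cells carrying the AhR DRE luciferase reporter; series mostly up to about 70 µM; nearly all actives have a fitted effect of over 45% in size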
# Outline: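 HepG2-AhR-luc (HG2L7.5c1) cells, 4000/well, were preincubated 5 h at 37C, exposed to compound in qHTS format for 24 hr at 37C, then given CellTiter-Fluor for 30 min; viability was read as fluorescence in the reporter wells.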
# [12] = qHTS assay to identify small molecule antagonists of the peroxisome proliferator-activated receptor gamma (PPARg) signaling pathway - cell viability counter screen (AID 743194); settings: Potency: co-treated with 50 nM rosiglitazone; note: nearly all actives have a fitted effect of over 55% in size
# Outline: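 PPARg-UAS-bla HEK293H cells were plated, rested 5 h at 37 C, then treated with compounds plus rosiglitazone (50 nM final) for 17 h at 37 C; viability was then read by CellTiter-Glo luminescence after 30 min at room temperature.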
# [13] = qHTS assay for small molecule agonists of the antioxidant response element (ARE) signaling pathway (AID 743202; active = well fitted activation curve with a large enough effect in the signal ratio in the repeat runs, not every such curve was filed as active; inconclusive = weak or mixed curves, or effect the other way; inactive = no such curve, though single readings can be large or run the other way; the % refers to the signal ratio; note: potency is the fitted concentration of half-maximal effect)
# Outline: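 Following a 16 h, 37 C exposure of reporter HepG2 cells (ARE-driven beta-lactamase, 2,000 cells/well) to compounds, FRET substrate was applied for 2 h at room temperature and fluorescence intensity recorded.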
# [14] = qHTS assay for small molecule agonists of the antioxidant response element (ARE) signaling pathway - cell viability counter screen (AID 743203; calls by dose curve; note: nearly all actives have a fitted effect of over 55% in size; note: potency is the fitted concentration of half-maximal effect)
# Outline: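 ATP content via CellTiter-Glo luminescence served as the viability measure. Cells: ARE-bla HepG2, 2,000 per well. Exposure: 16 hrs, 37C/5% CO2.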
# [15] = qHTS assay for small molecule activators of the heat shock response signaling pathway - cell viability counter screen (AID 743209); note: nearly all actives have a fitted effect of over 50% in size; note: potency is the fitted concentration of half-maximal effect
# Outline: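 Compounds dissolved in DMSO were added to overnight-plated HSE-bla HeLa cells and left 5 h at 37 C. Cell viability was quantified by luminescence using CellTiter-Glo.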
# [16] = qHTS assay for small molecule activators of the heat shock response signaling pathway (AID 743210; active = well fitted activation curve with a large enough effect in the signal ratio in the repeat runs, with a control signal flat, not every such curve was filed as active; inconclusive = weak or mixed curves; the % refers to the signal ratio; note: series mostly up to about 63 µM)
# Outline: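 Heat shock element–beta-lactamase HeLa reporter cells; qHTS with compounds for 5 h at 37 C; detection by FRET substrate fluorescence after 2.5 h at RT.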
# [17] = target: Aryl hydrocarbon receptor (Homo sapiens) (UniProt P35869); assay: qHTS assay to identify small molecule that activate the aryl hydrocarbon receptor (AhR) signaling pathway (AID 743085);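 note: HG2L7.5c1 human HepG2 liver cells with stably integrated DRE-driven firefly reporter; series mostly up to about 70 µM; nearly all actives have a fitted effect of over 15% in size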
# Outline: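 HepG2 cells (HG2L7.5c1) stably carrying a firefly luciferase reporter driven by 20 dioxin responsive elements were exposed to compound for 24 h at 37C after a 5 h settling period; luminescence rise (ONE-Glo) indicated activation.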
# [18] = target: Peroxisome proliferator-activated receptor gamma (Homo sapiens) (UniProt P37231); assay: qHTS assay to identify small molecule agonists of the peroxisome proliferator-activated receptor gamma (PPARg) signaling pathway (AID 743094; active = well fitted activation curve with a large enough effect in the signal ratio in the repeat runs, not every such curve was filed as active; inconclusive = weak or mixed curves, or effect the other way; inactive = no such curve, though single readings can be large or run the other way; the % refers to the signal ratio)
# Outline: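 Agonism was assessed in a beta-lactamase reporter system, HEK293H cells with a stably integrated UAS-bla construct under PPARg control; the 17 h treatment at 37C preceded a 1 h room-temperature FRET substrate read.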
# [19] = target: Peroxisome proliferator-activated receptor gamma (Homo sapiens) (UniProt P37231); assay: qHTS assay to identify small molecule antagonists of the peroxisome proliferator-activated receptor gamma (PPARg) signaling pathway (AID 743191; calls by dose curve; note: series mostly up to about 63 µM; nearly all actives have a fitted effect of over 30% in size)
# Outline: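 GeneBLAzer PPARg UAS-bla HEK293H cells carrying a UAS-driven beta-lactamase reporter were plated at 3000 cells/well, preincubated 5 h at 37C, then given compound for 17 h at 37C; LiveBLAzer B/G FRET substrate was read after 1 h at room temperature.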
# Chain of Aryl hydrocarbon receptor (Homo sapiens) (P35869 whole entry, looked up): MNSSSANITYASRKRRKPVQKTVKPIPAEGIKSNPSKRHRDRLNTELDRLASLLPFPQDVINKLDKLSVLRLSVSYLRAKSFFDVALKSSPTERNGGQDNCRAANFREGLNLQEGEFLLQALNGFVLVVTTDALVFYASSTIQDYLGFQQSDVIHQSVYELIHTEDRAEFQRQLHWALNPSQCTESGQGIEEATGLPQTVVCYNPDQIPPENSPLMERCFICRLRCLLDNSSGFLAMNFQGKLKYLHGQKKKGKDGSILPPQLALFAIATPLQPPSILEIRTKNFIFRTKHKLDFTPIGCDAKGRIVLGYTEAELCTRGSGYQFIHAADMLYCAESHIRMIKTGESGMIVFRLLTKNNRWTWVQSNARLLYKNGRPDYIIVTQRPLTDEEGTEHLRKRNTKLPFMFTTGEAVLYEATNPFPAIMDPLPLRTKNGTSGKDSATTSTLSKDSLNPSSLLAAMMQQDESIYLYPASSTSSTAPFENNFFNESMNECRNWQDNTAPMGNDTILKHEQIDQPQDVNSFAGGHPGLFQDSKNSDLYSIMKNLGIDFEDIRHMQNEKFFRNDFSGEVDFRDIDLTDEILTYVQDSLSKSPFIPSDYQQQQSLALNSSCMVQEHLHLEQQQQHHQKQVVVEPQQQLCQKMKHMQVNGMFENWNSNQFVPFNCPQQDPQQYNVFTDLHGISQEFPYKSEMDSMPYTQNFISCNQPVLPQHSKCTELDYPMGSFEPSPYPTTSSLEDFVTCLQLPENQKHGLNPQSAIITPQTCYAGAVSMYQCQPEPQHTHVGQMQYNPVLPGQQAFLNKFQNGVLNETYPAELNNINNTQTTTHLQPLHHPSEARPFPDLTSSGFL
# Chain of Peroxisome proliferator-activated receptor gamma (Homo sapiens) (P37231 whole entry, looked up): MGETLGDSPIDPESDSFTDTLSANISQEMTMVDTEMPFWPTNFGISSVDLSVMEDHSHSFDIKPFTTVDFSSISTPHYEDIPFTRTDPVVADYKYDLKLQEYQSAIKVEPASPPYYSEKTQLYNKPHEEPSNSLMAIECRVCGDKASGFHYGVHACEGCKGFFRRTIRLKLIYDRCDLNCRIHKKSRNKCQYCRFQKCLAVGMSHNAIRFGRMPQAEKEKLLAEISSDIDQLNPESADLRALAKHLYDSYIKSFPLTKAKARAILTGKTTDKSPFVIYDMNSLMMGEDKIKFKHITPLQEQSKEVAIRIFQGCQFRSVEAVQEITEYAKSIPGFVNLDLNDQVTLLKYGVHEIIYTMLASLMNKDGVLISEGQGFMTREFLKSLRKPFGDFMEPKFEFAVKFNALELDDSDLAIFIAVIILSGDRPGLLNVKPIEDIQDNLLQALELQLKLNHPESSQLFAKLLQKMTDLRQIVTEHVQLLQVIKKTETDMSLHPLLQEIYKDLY
# Chain of Estrogen receptor (Homo sapiens) (P03372 whole entry, looked up): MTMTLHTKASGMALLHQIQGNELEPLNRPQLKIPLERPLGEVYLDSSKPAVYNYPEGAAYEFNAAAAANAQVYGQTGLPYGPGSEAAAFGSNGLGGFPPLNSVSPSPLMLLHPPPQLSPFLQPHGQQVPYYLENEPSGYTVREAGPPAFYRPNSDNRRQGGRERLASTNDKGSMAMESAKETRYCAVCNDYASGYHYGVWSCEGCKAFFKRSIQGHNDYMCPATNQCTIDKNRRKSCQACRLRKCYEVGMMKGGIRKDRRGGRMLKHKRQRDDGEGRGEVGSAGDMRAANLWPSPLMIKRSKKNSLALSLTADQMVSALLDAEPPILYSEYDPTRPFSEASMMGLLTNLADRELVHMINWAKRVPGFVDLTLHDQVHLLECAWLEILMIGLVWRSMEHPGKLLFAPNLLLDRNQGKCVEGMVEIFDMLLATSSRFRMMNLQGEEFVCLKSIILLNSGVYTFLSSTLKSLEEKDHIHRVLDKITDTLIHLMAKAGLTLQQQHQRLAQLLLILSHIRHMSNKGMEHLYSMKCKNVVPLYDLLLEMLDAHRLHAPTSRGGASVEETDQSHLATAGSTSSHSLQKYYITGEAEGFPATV
# Chain of Aromatase (Homo sapiens) (P11511 whole entry, looked up): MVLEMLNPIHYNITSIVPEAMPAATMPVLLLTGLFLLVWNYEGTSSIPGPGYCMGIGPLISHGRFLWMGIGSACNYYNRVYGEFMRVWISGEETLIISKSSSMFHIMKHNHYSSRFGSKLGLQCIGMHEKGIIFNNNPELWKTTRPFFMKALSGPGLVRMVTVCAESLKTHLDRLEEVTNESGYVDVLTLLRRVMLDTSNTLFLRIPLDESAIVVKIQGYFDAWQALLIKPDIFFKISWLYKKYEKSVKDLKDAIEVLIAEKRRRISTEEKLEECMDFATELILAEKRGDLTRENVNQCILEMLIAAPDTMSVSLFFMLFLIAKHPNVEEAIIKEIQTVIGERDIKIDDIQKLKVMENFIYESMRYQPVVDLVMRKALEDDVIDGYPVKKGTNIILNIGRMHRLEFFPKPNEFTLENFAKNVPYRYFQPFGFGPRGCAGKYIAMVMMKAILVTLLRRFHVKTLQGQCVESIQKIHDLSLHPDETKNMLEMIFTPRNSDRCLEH
Structure (SMILES),Potency [1],Potency [2],Potency [3],Potency [4],Potency [5],Potency [6],Potency [7],Potency [8],Potency [9],Potency (Aromatase (Homo sapiens)),Potency [10],Potency [11],Potency [12],Potency [13],Potency [14],Potency [15],outcome [16],Potency [17],Potency [18],Potency [19]
N#C/C(N)=C(/N)C#N,inactive,inactive,inactive,inactive,inactive,inactive,inactive,inactive,inactive,inactive,inactive,inactive,inactive,inactive,inactive,inactive,inactive,,,
COc1cc(Cl)c(OC)cc1Cl,inactive,inactive,inactive,inactive,inactive,inactive,inactive,inactive,inactive,inactive,inactive,inactive,,,inactive,inactive,inactive,inactive,inactive,inactive
CNC(C)Cc1ccccc1OC (configuration not stated),inactive,inactive,inactive,inactive,inactive,inactive,inactive,inactive,inactive,inactive,inactive,inactive,inactive,inactive,inactive,inactive,inactive,inactive,,
Nc1nc(=S)[nH][nH]1,inactive,inactive,inactive,inactive,inactive,inactive,inactive,inactive,inactive,inactive,inactive,inactive,inactive,inactive,inactive,inactive,inactive,inactive,,
O=NN1CCNCC1,inactive,inactive,inactive,inactive,inactive,inactive,inactive,inactive,inactive,inactive,inactive,inactive,,inactive,inactive,,,inactive,,inactive
CCOc1ccc(C(C)(C)COCc2cccc(Oc3ccccc3)c2)cc1,inactive,inactive,inactive,inactive,inactive,inactive,inactive,inactive,inactive,inactive,inactive,inactive,,,inactive,inactive,inactive,inactive,inactive,
N#CCC#N,61.1 µM (active),48.6 µM (active),inactive,inactive,inactive,inactive,inactive,inactive,inactive,inactive,inactive,inactive,inactive,inactive,inactive,,,inactive,inactive,inactive
CC(Cl)C(C)Cl (configuration not stated),inactive,inactive,inactive,inactive,inactive,inactive,inactive,inactive,inactive,inactive,inactive,inactive,inactive,inactive,inactive,inactive,,inactive,inactive,inactive
NC(=O)CI,inactive,inactive,inactive,inactive,inactive,inactive,inactive,inactive,inactive,inactive,inactive,inactive,inactive,inactive,inactive,inactive,inactive,inactive,inactive,inactive
II,inactive,inactive,inactive,inactive,inactive,inactive,inactive,inactive,inactive,,inactive,inactive,inactive,inactive,inactive,inactive,inactive,inactive,inactive,
Brc1ccccc1,inactive,inactive,inactive,inactive,inactive,inactive,inactive,inactive,inactive,inactive,inactive,inactive,inactive,inactive,inactive,inactive,inactive,inactive,inactive,inactive
O=NN1CCCCCC1,inactive,inactive,inactive,inactive,inactive,inactive,inactive,inactive,inactive,inactive,inactive,inactive,inactive,inactive,inactive,inactive,inactive,inactive,inactive,
c1ccc(C2CC2)c(OCC2=NCCN2)c1,inactive,inactive,inactive,inactive,inactive,inactive,inactive,inactive,,inactive,inactive,inactive,inactive,inactive,inactive,inactive,inactive,inactive,inactive,inactive
CCOP(=S)(OCC)SCSCC,inactive,inactive,inactive,inactive,inactive,inactive,30.6 µM (active),inactive,inactive,inactive,inactive,inactive,inactive,inactive,inactive,inactive,inactive,inactive,inactive,
Cn1cc[n+](C)c1 (tested in a mixture with another compound),inactive,inactive,inactive,inactive,inactive,inactive,inactive,inactive,inactive,inactive,inactive,inactive,inactive,inactive,inactive,inactive,inactive,inactive,,inactive
O=C(CCl)c1ccc(Cl)cc1Cl,1.33 µM (active) and 4.33 µM (active) and inactive,1.5 µM (active) and 3.44 µM (active),inactive,inactive,38.9 µM (active),inactive,inactive,inactive,inactive,inactive,inactive,inactive,,5.31 µM (active),inactive and 26.6 µM (active),8.41 µM (active),,,,

Structure (SMILES),Potency [1],Potency [2],Potency [3],Potency [4],Potency [5],Potency [6],Potency [7],Potency [8],Potency [9],Potency (Aromatase (Homo sapiens)),Potency [10],Potency [11],Potency [12],Potency [13],Potency [14],Potency [15],outcome [16],Potency [17],Potency [18],Potency [19]
Clc1ccc(C(OCCN2CCCCC2)c2ccccc2)cc1 (configuration not stated),9.02 µM (active),11.4 µM (active),inactive,inactive,inactive,inactive,inactive,inactive,inactive,inactive,inactive,inactive,inactive,,,,inactive,inactive,inactive,inactive
C=CCC1([C@H](C)CCC)C(=O)NC(=O)NC1=O,inactive,inactive,inactive,inactive,inactive,inactive,inactive,inactive,inactive,inactive,inactive,inactive,inactive,,inactive,inactive,inactive,inactive,inactive,inactive
CN(N=O)c1ccc([N+](=O)[O-])cc1,inactive,inactive,inactive,inactive,inactive,inactive,inactive,inactive,inactive,inactive,inactive,inactive,inactive,inactive,inactive,inactive,inactive,,inactive,inactive
COC(=O)C(C)N(C(=O)Cc1ccccc1)c1c(C)cccc1C (configuration not stated),inactive,61.1 µM (active),inactive,inactive,inactive,inactive,inactive,inactive,inactive,inactive,inactive,inactive,inactive,,inactive,inactive,inactive,,inactive,inactive
COC(N)=O,inactive,inactive,inactive,inactive,inactive,inactive,inactive,inactive,inactive,inactive,inactive,inactive,,,inactive,inactive,inactive,,inactive,inactive
C=CCOC(C)=O,inactive,inactive,inactive,inactive,inactive,inactive,inactive,inactive,inactive,inactive,inactive,inactive,inactive,inactive,inactive,inactive,inactive,inactive,inactive,
C=CCCl,inactive,inactive,inactive,inactive,inactive,57.6 µM [activator] (active),32.1 µM (active),inactive,inactive,inactive,inactive,inactive,inactive,inactive,inactive,inactive,inactive,,inactive,inactive
COCC(C)N(C(=O)CCl)c1c(C)csc1C (configuration not stated),inactive,inactive,inactive,inactive and 30.9 µM [inconclusive] (active),inactive,inactive,inactive,inactive,inactive,inactive and 34.4 µM (active),inactive,inactive,,4.33 µM (active),,inactive,inactive,inactive,,
CCN(C)N=O,inactive,inactive,inactive,inactive,inactive,inactive,inactive,inactive,inactive,inactive,inactive,inactive,inactive,,inactive,inactive,inactive,inactive,inactive,inactive
O=C(O)COc1ccc(Cl)cc1,inactive,inactive,inactive,inactive,inactive,inactive,inactive,inactive,inactive,inactive,inactive,inactive,inactive,,inactive,inactive,inactive,inactive,inactive,
CCCCCCC#N,inactive,inactive,inactive,inactive,inactive,inactive,inactive,inactive,inactive,inactive,inactive,inactive,,inactive,inactive,,inactive,,,inactive
CCBr,inactive,inactive,inactive,inactive,inactive,inactive,inactive,inactive,inactive,inactive,inactive,inactive,,inactive,inactive,inactive,,,,
O=C(C(Cl)(Cl)Cl)C(Cl)(Cl)Cl,inactive,inactive,inactive,inactive,inactive,inactive,inactive,inactive,inactive,inactive,inactive,inactive,,inactive,inactive,inactive,inactive,inactive,,
C=C(C#N)CCC#N,inactive,inactive,inactive,inactive,inactive,inactive,inactive,inactive,inactive,inactive,,inactive,inactive,,inactive,inactive,inactive,inactive,,inactive
C[C@H]1CNCCc2ccc(Cl)cc21,inactive,inactive,inactive,inactive,inactive,inactive,inactive,inactive,inactive,inactive,inactive,inactive,,,inactive,inactive,inactive,inactive,,
COC(=O)C(Cl)C(=O)OC,inactive,inactive,inactive,inactive,inactive,inactive,inactive,,inactive,inactive,inactive,inactive,inactive,,inactive,,inactive,,inactive,
